ClpP mod: qHTS Assay for Activators of ClpP; hit rate 1.9% among 340,000; purified B. subtilis ClpP, FRET peptide cleavage, 20 min; ATP-dependent Clp protease proteolytic subunit (Bacillus subtilis (strain 168)), P80244; Potency, µM (series often up to 57.5 µM), inactives show at the highest dose activity change, negative = active; AID 651965, 2013; active = well fitted falling curve with a large enough effect; inconclusive = small, poorly fitted or top-dose-only effect; inactive = no such curve, though single readings can be large or run the other way; also: potency is read from the fitted curve at half-maximal effect; the source files actives as falling curves though it sought activators and does not explain the sign; nearly all actives have a fitted effect of over 65% in size
Target sequence (P80244 whole entry, looked up): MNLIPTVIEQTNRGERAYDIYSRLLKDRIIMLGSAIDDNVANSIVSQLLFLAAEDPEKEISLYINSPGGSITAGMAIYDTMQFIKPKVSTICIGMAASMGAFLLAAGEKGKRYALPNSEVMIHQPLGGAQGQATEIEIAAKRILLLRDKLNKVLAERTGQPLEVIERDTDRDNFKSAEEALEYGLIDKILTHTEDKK
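FRET quenching reversal measured ClpP activation: 10 microg/mL B. subtilis ClpP at pH 8 with the FRET-FV decapeptide, read at 430 nm after 320 nm excitation. The 20-min minus 0-min signal was scaled between DMSO/no-enzyme wells and ADEP (5.8 microM final).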
PKM2 act: increases activity of human pyruvate kinase M2; P14618; purified PKM2, Kinase-Glo ATP luminescence, activation; response scale: 0% is enzyme alone, no compound; Potency, µM (doses to about 57.5 µM), for inactives: at the highest dose activation, most hits filed as activators; hit rate 0.34% among 260,000; also: potency is read from the fitted curve at half-maximal effect; % is scaled to controls: 0 for no effect and ±100 for the full control effect; nearly all actives have a fitted effect of over 55% in size
Target sequence (P14618 whole entry, looked up): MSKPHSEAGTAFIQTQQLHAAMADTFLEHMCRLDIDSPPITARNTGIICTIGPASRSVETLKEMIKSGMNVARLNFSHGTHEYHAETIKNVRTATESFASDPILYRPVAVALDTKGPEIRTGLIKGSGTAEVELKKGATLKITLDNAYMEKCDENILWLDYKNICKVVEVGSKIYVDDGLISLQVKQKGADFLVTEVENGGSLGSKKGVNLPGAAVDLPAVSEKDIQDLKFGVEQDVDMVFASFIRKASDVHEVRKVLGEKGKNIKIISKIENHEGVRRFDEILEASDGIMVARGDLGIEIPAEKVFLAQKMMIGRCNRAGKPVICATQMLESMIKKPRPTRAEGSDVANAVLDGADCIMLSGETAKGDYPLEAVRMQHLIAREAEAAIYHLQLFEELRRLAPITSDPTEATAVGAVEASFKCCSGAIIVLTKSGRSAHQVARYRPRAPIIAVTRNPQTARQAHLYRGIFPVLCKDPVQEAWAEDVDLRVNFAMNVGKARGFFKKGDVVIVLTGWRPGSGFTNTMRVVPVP
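hPK-M2, >95% pure; 0.1 mM ADP / 0.5 mM PEP final; imidazole pH7.2 buffer w/ 7 mM MgCl2, 50 mM KCl; 1 h RT; Kinase-Glo lum. Intermediate enzyme activity for dual inhibitor/activator qHTS.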
IL2 activator: activates IL-2 in a cell-based reporter assay; hit rate 0.065% among 360,000; IL-2 activation reporter assay, cell-based qHTS; stimulated with anti-CD3/CD4/CD28 beads; in transgenic mouse T cells; activation, % (series mostly up to about 46 µM); in the data active = activation above about 50%; inconclusive = mostly about 30% to 49%; also: 0% is about no effect
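Readout is EGFP and DsRed signal by fluorescent plate cytometry after 18 h at 37 degrees C. Transgenic mouse T cells (750/well) received compound for 60 min before bead stimulation (anti-CD3, anti-CD4, anti-CD28); memory T cells served as non-tolerant control.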
NPSR antagonist: blocks cAMP signaling of the human neuropeptide S receptor. Q6W5P4. CHO-NPSR cells, cAMP TR-FRET, antagonist mode. Potency, µM (doses to about 38.3 µM), without a hit: at the top dose activity change, negative = inhibition, hits mostly inhibitors. hit rate 1% among 220,000. AID 1461; also: potency is read from the fitted curve at half-maximal effect; % is scaled to controls: 0 for no effect and ±100 for the full control effect; nearly all actives have a fitted effect of over 50% in size
An asterisk follows results filed as active; ? = inconclusive; . = not tested or not shown; [ ] = another dose, or the depositor's remark. Hits are enriched below; roughly 2% of the tested compounds scored in any of these assays. Unless noted, calls follow the shape of the dose curve; as a rule, active = well fitted curve in the direction sought with a large enough effect; inconclusive = small, poorly fitted or top-dose-only effect, or another doubt; inactive = no such curve, though single readings can be large; an effect the other way counts as inactive or inconclusive.

SMILES	ClpP mod	PKM2 act	IL2 activator	NPSR antagonist
CCOC(=O)Cn1c2ccc(OC)cc2c2nc3ccccc3nc21	1%	-2%	51*	-15%[46.1 µM]
COC(=O)c1ccc(CNCC(O)COc2ccc(-c3ccccc3)cc2)cc1 (stereo unspecified)	.	-1%	1	.
O=C1C=CC(=O)N1c1cccc(-c2ccccc2)c1	0%	3.2µM*	0	5%
CC(C)Cn1cc(C(=O)N2CCN(c3ccccn3)CC2)c2c3ccccc3n(C)c2c1=O	16µM*	-1%	0	?
Cc1ccc(NC(=O)CSc2nc(=O)n(CCCN(C)C)c3c2CCC3)c(C)c1	-8%	.	0	.
C/C(=N/NC(=O)Cn1nc2ccccc2n1)c1ccc(F)cc1	2%	-16%	-3	8%
CC1(C)SC2c3ccccc3C(=O)N2[C@@H]1C(=O)NCCCN1CCOCC1 (stereo partly specified)	2%	0%	0	-2%[46.1 µM]
Cc1c(C(=O)N2CCC3(CC2)CC(=O)c2ccccc2O3)cccc1[N+](=O)[O-]	-16%	.	-2	.
O=C1CCCN1CCCNc1ncnc2c1cnn2-c1ccc(Cl)cc1	5%	9%	-3	-10%[46.1 µM]
COc1cc2[nH]c(=O)n(Cc3ccc(C(=O)NCCCN4CCN(C)CC4)cc3)c(=O)c2cc1OC	25µM*	-2%	0	-9%[46.1 µM]
CCOC(=O)C1CCN(C(=O)c2cn(CCOC)c(=O)c3c2c2ccccc2n3C)CC1	7.9µM*	0%	-2	-2%[46.1 µM]
CCc1ccc(OCC(=O)Nc2cc(-c3nc4cc(C)ccc4o3)ccc2C)cc1	4µM*	.	.	.
CC1(C)CC(=O)C2=C(C1)Nc1ccccc1NC2c1cccs1 (stereo unspecified)	.	2%	0	5%
COc1c(C)cc(Br)cc1C(=O)Nc1cccc(NC(=O)c2ccco2)c1	28µM*	-4%	0	-18%[46.1 µM]
Nc1ccc2c(c1)C(=O)N(CCCCCC(=O)O)C2	16µM*	-2%	-1	-9%[46.1 µM]
CCOC(=O)C1=C(C)Nc2sc(C(=O)c3ccc(C)cc3)c(N)c2C1c1ccc(C(=O)OC)cc1 (stereo unspecified)	8.9µM*	1%	-3	-17%
O=C(NCc1ccc2c(c1)OCO2)c1ccc2c(c1)N(Cc1c(F)cccc1Cl)C(=O)CS2	14µM*	-12%	-1	-16%
CCN(CC)CCSc1nc(O)c(Cc2ccccc2)c(=O)n1-c1ccccc1	0%	-10%	-1	4%
Cc1ccc(C)c(S(=O)(=O)NC(C)C(=O)Nc2ccc(-c3nc4ccccc4s3)cc2)c1 (stereo unspecified)	32µM*	-4%	0	-29%[46.1 µM]
Cc1ccc2c(Cl)c(C(=O)Nc3ccc4c(c3)OCO4)sc2c1	6%	0%	2	6.3µM*
Cc1ccc2nc(NC(=O)CSc3nncc(=O)n3N)sc2c1	25µM*	-26%	-1	7%
CCN(CC)c1ccc(/C=N/NC(=S)NCc2ccc(OC)cc2)cc1	.	0%	-2	-15%
COC(=O)c1[nH]c2cccc(OC)c2c1NC(=O)C(C)N1CCC(C)CC1 (stereo unspecified)	32µM*	-9%	-1	6%[46.1 µM]
O=C(CN1CCOCC1)N1N=C(c2cccs2)CC1c1cccs1 (stereo unspecified)	.	4%	1	4%
O=S1(=O)N(Cc2ccccc2F)CCCN1Cc1c(F)cccc1Cl	32µM*	.	-7	.
SMILES	ClpP mod	PKM2 act	IL2 activator	NPSR antagonist
CCCCN(C)CCNC(=O)c1cc2c(-c3ccccc3F)nn(C)c2s1	25µM*	.	-4	.
COc1cccc(Cn2nc3c4cc(F)ccc4n(Cc4ccc(F)cc4)cc-3c2=O)c1	.	.	0	.
Cc1ccc(S(=O)(=O)c2c(N)n(CCCN(C)C)c3nc4ccccc4nc23)cc1	4%	2%	-1	-11%
O=C(OCn1ncc(Cl)c(Cl)c1=O)c1cccc(C(F)(F)F)c1	2%	3%	-2	?
CCN(CC)c1ccc(/C=N/NC(=S)NCc2ccccc2)cc1	25µM*	2%	-2	-22%[46.1 µM]
CCn1c(=O)c(=O)n(CC)c2cc(S(=O)(=O)Nc3ccc(C)cc3)ccc21	1%	10µM*	1	0%
COc1ccc(S(=O)(=O)N2CCCCCC2)cc1C(=O)NCc1ccccc1Cl	25µM*	.	0	.
CC(=O)NC(c1ccccc1)c1nc(-c2cccc(C(=O)O)c2)cs1 (stereo unspecified)	-2%	.	0	.
COc1ccc(-c2noc(CSc3nc(N)c(-c4ccccc4)c(=O)[nH]3)n2)cc1OC	1%	5%	0	4%[46.1 µM]
COC(=O)c1sc(NC(=O)c2cc3nc(-c4ccc(Br)cc4)cc(C(F)(F)F)n3n2)c(C(=O)OC)c1C	-23%	.	.	.
CCOC(=O)N1CCC(NC(=O)CSCc2nc(-c3ccc(OC)c(OC)c3)oc2C)CC1	8.9µM*	-10%	-2	1%[46.1 µM]
COc1cccc(NC(=O)c2cc(-c3ccccn3)nc3ccccc23)c1	12%	.	-6	.
CCOC(=O)NC(=O)COC(=O)c1ccc(Sc2ncn[nH]2)c([N+](=O)[O-])c1	16µM*	5%	0	10%
c1ccc(-c2nc(-n3nc4ccccc4n3)nc3ccccc23)cc1	35µM*	-2%	-1	?
NS(=O)(=O)c1ccc2c(c1)C(=NO)c1cc(S(N)(=O)=O)ccc1-2	.	4µM*	-2	.
CC(=O)/C=C/n1c(=S)oc2ccccc21	-22%	5%	-4	-13%
Cc1cc(-c2cc(-c3ccc(Cl)cc3)on2)nc(NC2CCCC2)n1	25µM*	2%	-1	0%
O=C(NCC1CC1)c1cccc2c(-c3ccc(F)c(F)c3)coc12	-8%	.	0	.
CC(Oc1ccc(C(C)(C)C)cc1)c1ccnc2nc(/N=C/N(C)C)nn12 (stereo unspecified)	28µM*	-1%	-2	-26%[46.1 µM]
c1ccc(CCCc2nc(-c3cccnc3)no2)cc1	.	7%[11.5 µM]	-2	.
COC(=O)c1cc2oc3ccccc3c2n1CC(=O)N1CCCc2ccccc21	8.9µM*	1%	0	?
COCCN(C(=O)/C=C/c1cccc([N+](=O)[O-])c1)c1c(N)n(Cc2ccccc2)c(=O)[nH]c1=O	.	3.2µM*	1	-17%
Cc1ccc2nc(/C(C#N)=C/c3ccc(-c4ccccc4C(=O)O)o3)[nH]c2c1	-1%	.	?	.
Cc1cccc(-n2cc(-c3ccccc3)c3c(N4CCC(C)CC4)ncnc32)c1	28µM*	.	.	.
Cc1c(C(=O)NN2CCCCC2)nn(-c2ccc(Cl)cc2Cl)c1-c1ccc(I)cc1	.	-8%	.	10µM*
SMILES	ClpP mod	PKM2 act	IL2 activator	NPSR antagonist
COc1ccc(CC(=O)Nc2ccccc2C(C)=O)cc1S(=O)(=O)N1CCOCC1	35µM*	.	-3	.
Cc1ccccc1NC(=O)C(=Cc1ccc(C(=O)O)cc1)C(=O)Nc1ccccc1C	.	7%	-7	4µM*
CN(CC(=O)NC1CCCCCCC1)S(=O)(=O)c1cnc[nH]1	0%	-6%	1	11%
CCOCC(=O)N1CCN(c2ccc(F)cc2)CC1	-4%	-5%	-1	1%[46.1 µM]
Cc1nn(C)cc1CNC(=O)C1(C)CC1(Cl)Cl (stereo unspecified)	5%	9%	1	11%
CC(C)N1CCc2c(sc(NC(=O)c3ccc(S(=O)(=O)N4CCc5ccccc54)cc3)c2C(N)=O)C1	-5%	3%	0	-9%

Screens as filed in PubChem BioAssay.
